KB-V1 cytotox – qHTS assay for MDR1-selective chemotherapeutics: Primary screen using the drug-selected MDR subline cells KB-V1 | KB-V1 MDR cells viability, CellTiter-Glo, 72 h | Potency, µM (titrated, usually from 46.1 µM), hits mostly cytotoxic | 400,000 tested, 3.4% active; further: potency means the concentration at half of the fitted maximal effect; nearly all actives have a fitted effect of over 60% in size
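Potencies derive from concentration-effect curves fitted to normalized luminescence (CellTiter-Glo) of KB-V1 cells treated for 72 h at 37 degrees C in phenol-red-free DMEM containing 10% FBS.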
A549 tox – Nrf2 qHTS screen for inhibitors: counterscreen for cytotoxicity. A549 ARE-Fluc cells, CellTiter-Fluor viability, 18-24 h. Potency, µM (top dose mostly 46 µM), for the others: at the highest dose activity change, negative = cytotoxicity, actives largely listed as inhibitors. 390,000 tested, 0.16% active. AID 504648, 2011; further: potency means the concentration at half of the fitted maximal effect
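Cytotoxicity counterscreen: CellTiter-Fluor fluorescence was measured in A549 ARE_Fluc cells after 18-24 h of compound exposure in a concentration series. The subsequent BugLite luminescent read reports ARE-luciferase activity.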
KB-3-1 tox – qHTS assay for MDR1-selective chemotherapeutics: Primary screen using the parental adenocarcinoma cell KB-3-1; KB-3-1 viability, CellTiter-Glo ATP luminescence, 72 h; Potency, µM (doses to about 46.1 µM), hits mostly cytotoxic; 400,000 tested, 1.4% active; further: potency means the concentration at half of the fitted maximal effect; nearly all actives have a fitted effect of over 60% in size
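Viability of parental KB-3-1 cells, measured by CellTiter-Glo luminescence, followed a 72 h incubation at 37 °C with pinned compounds in phenol-red-free DMEM containing 10% FBS.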
Nrf2 block – Nrf2 qHTS screen for inhibitors; 360,000 tested, 2.1% active; A549 ARE-Fluc reporter, luciferase luminescence, 18-24 h; Potency, µM (titrated, usually from 46 µM), for inactives: top-dose activity change, negative = inhibition, actives largely listed as inhibitors; further: potency means the concentration at half of the fitted maximal effect; nearly all actives have a fitted effect of over 60% in size
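Nrf2 function is reported as luminescence of an ARE-controlled luciferase in A549 cells. Compounds were tested at several concentrations, and a CellTiter-Fluor read on the same wells flagged cytotoxicity.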
PI4K2A block – qHTS for small molecular inhibitors of PI4K2A; Phosphatidylinositol 4-kinase type 2-alpha (Homo sapiens), Q9BTU6; purified PI4K2A, ADP-Glo luminescence, 1 h; stronger effect = lower value; activity change, negative = inhibition, % at 76.9 µM; 420,000 tested, 0.13% active; AID 1346378, 2018; in the data active means activity change below about -50%; inconclusive means mostly about -30% to -49%;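 further: -100% = wells without enzyme as full effect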
Target sequence (Q9BTU6 whole entry, looked up): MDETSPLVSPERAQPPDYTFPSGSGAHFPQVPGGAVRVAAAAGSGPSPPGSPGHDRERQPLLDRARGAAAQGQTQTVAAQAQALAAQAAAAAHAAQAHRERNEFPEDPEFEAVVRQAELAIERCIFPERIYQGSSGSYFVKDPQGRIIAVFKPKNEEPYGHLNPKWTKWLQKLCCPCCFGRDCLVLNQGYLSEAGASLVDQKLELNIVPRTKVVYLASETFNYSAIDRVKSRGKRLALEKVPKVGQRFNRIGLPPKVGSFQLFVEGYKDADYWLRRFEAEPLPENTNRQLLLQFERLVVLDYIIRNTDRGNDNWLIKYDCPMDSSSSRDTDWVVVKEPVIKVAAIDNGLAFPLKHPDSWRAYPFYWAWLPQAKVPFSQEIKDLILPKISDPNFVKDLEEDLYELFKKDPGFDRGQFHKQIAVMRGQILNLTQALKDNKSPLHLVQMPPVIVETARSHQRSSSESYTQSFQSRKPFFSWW
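Compounds are screened against recombinant PI4K2A using PI as substrate and ATP, the latter dispensed at 300 microM. Reactions run one hour at ambient temperature before ADP-Glo detection; full inhibition defined by wells lacking enzyme.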
Giardia killer – Small Molecules that selectively kill Giardia lamblia: qHTS | AID 540267, 2011 | Giardia lamblia trophozoite viability | activity change, % at 7.66 µM, hits read low | 340,000 tested, 0.15% active; in the data active means activity change below about -80%; inconclusive means between about -30% and that limit;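 further: parasites exposed to compound for two days anaerobically before the ATP read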
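Anaerobic 48 hrs incubation at 37 deg C of 100 trophozoites/well with test compounds; ATPLite 1-Step luminescence, 15-30 min RT, reports cellular ATP as viability.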
Starred values were filed as active, the others as inactive. Most compounds without a hit are left out; they make up all but 5.7% or so of the library. Unless noted, the call rests on the fitted dose curve; in most records, active means well fitted curve in the direction sought with a large enough effect; inconclusive means small, poorly fitted or top-dose-only effect, or another doubt; inactive means no such curve, though single readings can be large; an effect the other way counts as inactive or inconclusive. Unless noted, on the % scale 0 is the no-effect control and ±100 the full control effect.

How did COc1ccc(OCCCc2c(C)n[nH]c2C)cc1 do in these assays?
KB-V1 cytotox: inactive; A549 tox: -15%; KB-3-1 tox: inactive; Nrf2 block: inconclusive; PI4K2A block: -4; Giardia killer: inconclusive

Results for O=C(NC1CCCc2c1cnn2-c1ccccc1F)c1ccccn1 (configuration not stated) ?
KB-V1 cytotox: inconclusive; A549 tox: 0%; KB-3-1 tox: inactive; Nrf2 block: inconclusive; PI4K2A block: -2; Giardia killer: 32

How did Nc1ncnc2c1nc(Cl)n2[C@@H]1O[C@H](CO)[C@@H](O)[C@@H]1O do in these assays?
KB-V1 cytotox: inactive; A549 tox: -14%; KB-3-1 tox: inconclusive; Nrf2 block: 21µM*; Giardia killer: -10

What do the screens show for `C[C@H]1[C@@H](N(C)Cc2cccs2)CC[C@@]23CCCN2C(=O)CCC[C@@H]13`?
PI4K2A block: -3

Results for Cc1ccc(C(=O)Nc2ncc(Cc3ccc(SC(F)F)cc3)s2)cc1 ?
KB-V1 cytotox: 1µM*; A549 tox: -17%; KB-3-1 tox: inconclusive; Nrf2 block: inconclusive; PI4K2A block: -5; Giardia killer: 2

What do the screens show for `O=C(C1CC(c2ccc(F)cc2)=NO1)N1CCCCC1` (configuration not stated)?
KB-V1 cytotox: inactive; A549 tox: -5%; KB-3-1 tox: inactive; Nrf2 block: inconclusive; PI4K2A block: 6; Giardia killer: 3

Results for CC(C)(C)c1nn(-c2ccccc2)c2[nH]c(=O)c(CNCc3ccco3)cc12 ?
KB-V1 cytotox: inconclusive; A549 tox: -7%; KB-3-1 tox: inconclusive; Nrf2 block: inconclusive; PI4K2A block: -7; Giardia killer: 1

How did CN(C)S(=O)(=O)N(CC(=O)NCCSCc1ccccc1Cl)c1ccccc1 do in these assays?
A549 tox: -1%; PI4K2A block: 3

What do the screens show for `CCCCN1CCc2c1nc1ccc(Br)cc1c2N`?
KB-V1 cytotox: 21µM*; A549 tox: inconclusive; KB-3-1 tox: inactive; Nrf2 block: -18%; PI4K2A block: -1; Giardia killer: 14

How did COC(=O)C1CN(C2CCCC2)CCS(=O)(=O)N1Cc1ccc(Cl)cc1 (configuration not stated) do in these assays?
PI4K2A block: 2

How did O=S(=O)(c1ccccc1)N1CCN(CC(O)COc2ccc3c(c2)CCC3)CC1 (configuration not stated) do in these assays?
KB-V1 cytotox: inconclusive; A549 tox: -21%; KB-3-1 tox: inactive; Nrf2 block: 16µM*; PI4K2A block: -3; Giardia killer: 0

How did COc1ccc(NC(=O)COc2ccc(-n3cnnn3)cc2)cc1OC do in these assays?
KB-V1 cytotox: inactive; A549 tox: 4%; KB-3-1 tox: inactive; Nrf2 block: -9%; PI4K2A block: -5; Giardia killer: 19

How did CC[C@H](C)C(C(=O)N1CCN(C(=O)OC(C)(C)C)CC1)n1cc(C(CC(C)C)NC(=O)OC(C)(C)C)nn1 (some centres not stated) do in these assays?
KB-V1 cytotox: inactive; A549 tox: -6%; KB-3-1 tox: inactive; Nrf2 block: 4%; PI4K2A block: 0; Giardia killer: 13

Results for CN(CC(=O)Nc1ccccc1Cl)C(=O)CSC(=S)N1CCCC1 ?
KB-V1 cytotox: inactive; A549 tox: -16%; KB-3-1 tox: inactive; Nrf2 block: -8%; PI4K2A block: -2; Giardia killer: -7

Results for O=C(CN(c1ccc2c(c1)OCCO2)S(=O)(=O)c1ccccc1)NCc1ccc(Cl)cc1 ?
KB-V1 cytotox: 3.7µM*; A549 tox: 0%; KB-3-1 tox: inactive; Nrf2 block: -11%; PI4K2A block: 5; Giardia killer: 41

How did CONC(=O)C[C@@H](C#N)NC(=O)[C@@H]1CCCN1C(=O)[C@@H](NC(=O)c1ccc(N)c(Cl)c1)C(C)(C)C do in these assays?
A549 tox: 7%; Nrf2 block: 2%

How did COc1cccc(C(C)NC(=O)Nc2ccccc2Cl)c1 (configuration not stated) do in these assays?
KB-V1 cytotox: inactive; A549 tox: 3%; KB-3-1 tox: inactive; Nrf2 block: 10µM*; PI4K2A block: -2; Giardia killer: -1

Results for CCn1c(SCC(=O)Nc2cccc3ccccc23)nnc1-c1cccs1 ?
PI4K2A block: -2

What do the screens show for `COc1cc2nc(=S)n3[nH]c(COc4ccccc4C)nc3c2cc1OC`?
KB-V1 cytotox: 0.92µM*; A549 tox: -1%; KB-3-1 tox: inconclusive; Nrf2 block: -10%; PI4K2A block: 0; Giardia killer: 9

What do the screens show for `CCCCn1c(SCC(=O)NCc2ccco2)nc2ccc(N3CCOCC3)cc2c1=O`?
KB-V1 cytotox: 2.1µM*; A549 tox: -4%; KB-3-1 tox: inactive; Nrf2 block: 0%; PI4K2A block: -1; Giardia killer: 7

Results for O=C(O)Cc1cccc(-c2cc(CCCCCCc3ccc(O[C@H]4O[C@H](CO)[C@@H](O)[C@H](O)[C@@H]4O)c(-c4cccc(CC(=O)O)c4)c3)ccc2O[C@H]2O[C@H](CO)[C@@H](O)[C@H](O)[C@@H]2O)c1 ?
PI4K2A block: inactive

What do the screens show for `Cc1cc(/C=N/n2c(COc3ccccc3C)nc3ccccc3c2=O)c(O)c([N+](=O)[O-])c1`?
KB-V1 cytotox: inactive; A549 tox: inconclusive; KB-3-1 tox: inactive; Nrf2 block: 8.2µM*; PI4K2A block: 2; Giardia killer: 1

Results for COC(=O)CCC(=O)N1C2=NC3=C(C(=O)N(Cc4ccc5c(c4)OCO5)C3=O)C3N(C)c4ccccc4[C@]23C[C@H]1CO (some centres not stated) ?
PI4K2A block: 6

Results for COc1cc(OC)c(OC)cc1/C=C/c1nc2ccccc2o1 ?
KB-V1 cytotox: inactive; KB-3-1 tox: inactive

Results for FC(F)C(F)(F)Oc1cccc(Nc2nccn3c(-c4ccc5ccccc5c4)cnc23)c1 ?
KB-V1 cytotox: 10µM*; KB-3-1 tox: inconclusive; PI4K2A block: 2

Results for CN(c1ccccc1C(=O)Nc1ccccc1C(=O)NCc1ccco1)S(C)(=O)=O ?
KB-V1 cytotox: 15µM*; A549 tox: 6%; KB-3-1 tox: inactive; Nrf2 block: -7%; PI4K2A block: 3; Giardia killer: 8

Results for COC(=O)c1ccc2c(=O)n(CCN3CCOCC3)c(SCC(=O)C(C)(C)C)nc2c1 ?
KB-V1 cytotox: 10µM*; A549 tox: -1%; KB-3-1 tox: inactive; Nrf2 block: -17%; PI4K2A block: 6; Giardia killer: 1

How did Cc1c(C)n(Cc2ccc(-c3ccccc3C(=O)O)cc2)c2ccc(C(=O)N[C@@H](C)c3ccc(Br)cc3)cc12 do in these assays?
PI4K2A block: 4

Results for CCOC(=O)C1=C(C)N=c2s/c(=C/c3cccc([N+](=O)[O-])c3O)c(=O)n2C1c1ccc(OC)cc1OC (configuration not stated) ?
KB-V1 cytotox: inactive; A549 tox: 16µM*; KB-3-1 tox: inactive; Nrf2 block: inconclusive; PI4K2A block: -17; Giardia killer: -80*
